Source: PubChem BioAssay
Shown is part of a subset that was picked to be rich in hits.
LmPK inhibitor: qHTS Assay for Inhibitors of Leishmania Mexicana Pyruvate Kinase (LmPK); Q27686; hit rate 0.37% among 290,000; Potency, µM (titrated, usually from 57.5 µM), for inactives: at the top dose activity change, negative = inhibition, hits mostly inhibitors; AID 1721, 2009; purified LmPK, Kinase-Glo ATP luminescence, 1 h; note: potency is the fitted concentration of half-maximal effect; % is set by controls: 0 for no effect and ±100 for the full control effect
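Kinase-Glo luminescence read after 1 h RT reaction of 0.1 nM LmPK with 0.5 mM PEP and 0.1 mM ADP. Activity scaled between uninhibited and enzyme-free controls.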
Shiga inhibitor: A qHTS for Small Molecule Inhibitors of Shiga Toxin. Vero cells, Shiga toxin protein synthesis inhibition reporter. hit rate 9.2% among 290,000. AID 2315, 2010. inhibition, % at 38.7 µM; in the data active = inhibition mostly above about 28%, no sharp cut-off; inactive = mostly below about 43%; note: 0% is about no effect
FBPA Giardia inh: qHTS Assay for Inhibitors of Fructose-1,6-bisphosphate Aldolase from Giardia Lamblia. AID 2451, 2010. purified Giardia FBPA. hit rate 0.71% among 290,000. Potency, µM (titrated, usually from 59.6 µM), for the others: top-dose activity, negative = inhibition, actives largely listed as inhibitors; note: potency is the fitted concentration of half-maximal effect; % is set by controls: 0 for no effect and ±100 for the full control effect; nearly all actives have a fitted effect of over 55% in size
Target sequence (A8B2U2 whole entry, looked up): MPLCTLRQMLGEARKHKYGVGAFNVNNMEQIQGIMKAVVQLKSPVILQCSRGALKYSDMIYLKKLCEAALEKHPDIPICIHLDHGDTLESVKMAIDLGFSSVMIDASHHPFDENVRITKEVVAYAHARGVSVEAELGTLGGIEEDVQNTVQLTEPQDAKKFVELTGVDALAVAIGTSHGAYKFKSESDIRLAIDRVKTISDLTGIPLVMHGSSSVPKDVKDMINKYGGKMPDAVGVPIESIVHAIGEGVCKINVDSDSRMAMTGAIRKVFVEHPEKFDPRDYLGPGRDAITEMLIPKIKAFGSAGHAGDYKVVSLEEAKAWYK
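Giardia FBPA (40 nM reagent) was preincubated 10 min at RT with compound (up to 57.5 uM final), then substrate plus GAPDH/TPI/NAD/arsenate coupling system with diaphorase/resazurin was added; resorufin fluorescence (525/598 nm) was read after 20 min.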
RE007 growth inh: qHTS Assay for Inhibitors of the HIV-1 protein Vpr; Potency, µM (titrated, usually from 92.2 µM), for the others: at the top dose activity change, negative = less growth, actives largely listed as inhibitors; hit rate 0.21% among 360,000; S. pombe RE007 Vpr strain, BacTiter-Glo ATP luminescence, 24 h; active = well fitted falling curve with a large enough effect; inconclusive = small, poorly fitted or top-dose-only effect; inactive = no such curve, though single readings can be large or run the other way; note: potency is the fitted concentration of half-maximal effect; % is set by controls: 0 for no effect and ±100 for the full control effect; nearly all actives have a fitted effect of over 50% in size
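Fission yeast RE007 carrying one integrated HIV-1 vpr copy, seeded at OD 0.01 in PMG+AL medium with 23 nL pinned compound. Grown 24 h at 30 degrees; viability read by BacTiter-Glo luminescence after 5 min.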
Tb PYK inh: qHTS of Trypanosoma Brucei Inhibitors | TbPYK enzyme, Kinase-Glo Plus ATP luminescence, 45 min | Potency, µM (top dose mostly 76.8 µM), without a hit: top-dose activity, negative = inhibition, usual class: inhibitors | hit rate 0.12% among 410,000; note: potency is the fitted concentration of half-maximal effect; % is set by controls: 0 for no effect and ±100 for the full control effect; nearly all actives have a fitted effect of over 50% in size
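T. brucei PYK with substrate was exposed to pin-transferred compounds across a concentration series, then started with 130 uM ADP (final). After 45 min at room temperature, Kinase-Glo Plus luminescence was read, normalized and curve-fitted.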
CHX counter: Cycloheximide Counterscreen for Small Molecule Inhibitors of Shiga Toxin; hit rate 12% among 300,000; AID 2314, 2010; max response, %; cell reporter, cycloheximide protein synthesis inhibition counterscreen; in the data active = max response mostly above about 13%, no sharp cut-off; inactive = mostly below about 14%; note: read at 38.3 µM for the half of the compounds with a filed dose; 0% is about no effect
Starred values were filed as active, the others as inactive; i = inactive; ? = inconclusive; . = not tested or not shown; [ ] = dose if it differs, or a comment. Unless noted, calls come from the whole dose curve; as a rule, active = well fitted curve in the direction sought with a large enough effect; inconclusive = small, poorly fitted or top-dose-only effect, or another doubt; inactive = no such curve, though single readings can be large; an effect the other way counts as inactive or inconclusive.

SMILES | LmPK inhibitor | Shiga inhibitor | FBPA Giardia inh | RE007 growth inh | Tb PYK inh | CHX counter
Cc1cc2c(cc1S(=O)(=O)CCC(=O)N1CCCC(C)C1)OCC(=O)N2 (configuration not stated) | . | . | . | . | 3% | .
Cc1ccc(C)c(OCc2ccc(C(=O)NN)o2)c1 | 2% | 10 | -9% | -3% | 12% | 11
C=CCc1cccc2cc(C(=O)Nc3ccc(CC(=O)O)cc3)c(=O)oc12 | 2% | -2 | 8% | -1% | -1% | -1
CCCN1CCN(S(=O)(=O)c2ccc(-c3cc(C)no3)s2)CC1 | 3% | -2 | -1% | -3% | -6% | -2
O=C(NNC(=S)NC(=O)c1cccs1)c1ccc(O)cc1 | -2% | 28* | . | 13% | -14% | 23
CCOc1ccc(OCc2ccc(C(=O)NCc3cccnc3)o2)cc1 | -3% | -4 | . | 22% | 2% | 14
Cc1cc(C(=O)OCC(=O)N2CCc3ccccc32)c(C)o1 | 0% | 37 | 3% | 11% | 4% | 25*
CCCN1C(=O)c2cc(C(=O)NC3CCCCCC3)ccc2C1O (configuration not stated) | -7% | 41* | 6% | 14% | -4% | 34*
CCOC(=O)C1=C(N)OC2=C(C(=O)CC(C)(C)C2)C1c1ccc(CC)s1 (configuration not stated) | -9% | 44 | 6% | 3% | 4% | 28
COc1ccc(-c2c(C3C4C=CCCC4(C)C(=O)N3Cc3ccccc3)ccc3ccccc23)cc1OC (configuration not stated) | . | 10 | 3% | . | . | 9
COc1ccc(N2C(=O)/C(=C\c3ccco3)N=C2SCC(=O)NC(C)C)cc1Cl | -5% | 7 | -12% | 7% | 0% | 2
COc1ccc(-c2nnnn2C(C)C)cc1 | 0% | -2 | 1% | 1% | 5% | -2
Cc1ccc(C)c(N2CCN(C(=O)C3CCN(S(=O)(=O)c4cn(C)cn4)CC3)CC2)c1 | . | . | . | . | -4% | .
NNc1nc(-c2ccccc2Cl)nc2sc3c(c12)CCCC3 | 3% | 52* | -20% | 3% | 3% | 46*
COc1ccc(-c2nnc(-c3ccccc3)o2)cc1OC | -5% | 53* | 2% | -30% | -4% | 51*
CCN(CC)Cc1c(-c2ccccc2)[nH]c2ccc(C)cc2c1=O | 7% | 35* | -6% | -17% | -1% | 29*
CCCCOc1ccc(C(=O)NNC(=O)C2C3CCC(C3)C2C(=O)O)cc1 (configuration not stated) | -3% | 72* | . | 14% | 2% | 40*
C=CCn1c(COc2cccc(C)c2)nnc1SCn1nnc2ccccc2c1=O | 2% | 29 | -6% | -3% | -14% | 14*
S=c1[nH]c2ccccc2n2cccc12 | -1% | -13 | 1% | -10% | -17% | 1
CN1CCN(/C=N/c2sc3c(c2C#N)CCCCC3)CC1 | 0% | 89* | 1% | -8% | -4% | 46*
O=C1CCC(=O)N1CC(O)COc1ccccc1 (configuration not stated) | -2% | 3 | 1% | 13% | -3% | -3
Cc1ccc(N2C(=N)/C(=C3/Nc4ccccc4S3)C(c3ccccc3)C2=O)cc1 (configuration not stated) | 4% | 62* | -1% | 1% | -7% | 44*
CCC(=O)Nc1ccc2nc(SCCOc3ccc(C)cc3OC)sc2c1 | . | . | . | . | 2% | .
Cc1ccc(-c2cc(C(=O)N/N=C/c3c(C)nn(C)c3C)c3ccccc3n2)c(C)c1 | 15% | -12 | -1% | -22% | 1% | -6
COc1ccccc1NCC(=O)c1ccc(C)c(C)c1 | -1% | . | -7% | 3% | -10% | 16*
SMILES | LmPK inhibitor | Shiga inhibitor | FBPA Giardia inh | RE007 growth inh | Tb PYK inh | CHX counter
COc1ccc(CC(=O)Nc2cccc(C(=O)O)c2C)cc1 | -2% | 1 | 5% | 7% | -22% | 15*
Cc1ccc(C2CC(=O)Oc3cc4c(cc32)OCO4)cc1 (configuration not stated) | . | i | 50µM* | . | . | 16
N#Cc1ccc(CN2C(=O)c3ccccc3Sc3ccc(C(=O)OCc4ccco4)cc32)cc1 | . | . | . | . | -10% | .
O=C(Oc1ccc2ccccc2c1)c1ccco1 | -9% | 33 | -4% | ? | 3% | 20*
CCC(=O)c1ccc(OC(=O)Cc2ccc(OC)cc2)cc1 | 0% | -10 | 2% | -5% | -3% | -2
Cc1cc(Cl)ccc1-n1c(-c2cccnc2)n[nH]c1=S | 8.9µM* | 17 | -23% | 12% | 14µM* | 6
COc1ccc(/C=C/CN2CCCC(CO)(Cc3cccc(Cl)c3)C2)cc1 (configuration not stated) | -3% | 2 | -1% | -16% | 0% | -2
COc1ccc(C2CC2/C(=N/OC(=O)c2cccs2)c2ccccc2)cc1 (configuration not stated) | 2% | 45 | -1% | 1% | 0% | 29*
COc1ccccc1NC(=O)Nc1ccccc1SC | 1% | 35 | -21% | -4% | -4% | 1
S=c1[nH]c2ccccc2n2c(=S)[nH]nc12 | -16% | -3 | ? | 18% | -27% | 7
O=C1CC(NS(=O)(=O)c2ccc(F)cc2)CN1c1ccc2c(c1)OCCO2 (configuration not stated) | . | . | . | -1% | 1% | .
COc1ccccc1Nc1ccc(C(=O)NC2CCCCC2)cn1 | 0% | 31* | -5% | -10% | 1% | 19*
CC(C)(C)c1ccc(-c2noc(CCC(=O)NCc3ccco3)n2)cc1 | -6% | 73 | -1% | -7% | -2% | 34*
C/C(N)=C(/C#N)C(=O)COC(=O)c1ccccc1Cc1ccccc1 | 0% | 22 | -11% | 12% | -1% | 18*
O=C(Nc1ccc2c(c1)OCCO2)C1CCN(C(=O)c2ccc(Cl)cc2)CC1 | 1% | 48* | 3% | 4% | 1% | 30*
Cc1nc(-c2ccccc2)sc1-c1ccn[nH]1 | -13% | 69* | -17% | ? | -1% | 28*
CCCNC(=O)Cn1nc(-c2ccc(C)c(C)c2)c2cnc3ccc(OC)cc3c21 | . | . | . | . | -3% | .
CCOC(=O)C1=Nc2ccccc2C1=[N+]=[N-] | -1% | -14 | -6% | 0.25µM* | 3% | -3
COc1ccccc1CCc1nnc(CCC(=O)NCC[C@@H]2C[C@@H]3C=C[C@H]2C3)o1 | 3% | 24 | -1% | -11% | 3% | 13*
COc1ccc(-c2csc(Nc3cccc(C)n3)n2)cc1C | -3% | 79* | 3% | -6% | 0% | 56*
O=C1CCCN2N=C(SCC(=O)N3CCCCC3)SC2=N1 | 2% | -2 | 4% | -11% | 0% | -3
CC(=O)c1cc2c(cc1NC(=O)c1ccco1)OCCO2 | 0% | 15 | -5% | 7% | 4% | 10
